Data from PubChem BioAssay AID1851 (National Center for Advancing Translational Sciences (NCATS), 2009).
The campaign covered roughly 16,000 compounds. About 4,000 (25%) were called active. Not shown: some 26% with an inconclusive outcome. Only a sample is shown. Values without a mark were called inactive. Calls follow the shape of the dose curve; as a rule, active = well fitted curve in the direction sought with a large enough effect; inconclusive = small, poorly fitted or top-dose-only effect, or effect the other way; inactive = no such curve, though single readings can be large or run the other way.

The compounds below were run against Cytochrome P450 2C9 (Homo sapiens) (UniProt P11712) (assay: Cytochrome panel assay with activity outcomes). Details: recombinant CYP, pro-luciferin dealkylation, luminescence, p450-cyp2c9; series mostly up to 57.1 µM.
% is scaled to controls: 0 for no effect and ±100 for the full control effect.

Chain of Cytochrome P450 2C9 (Homo sapiens) (P11712 whole entry, looked up): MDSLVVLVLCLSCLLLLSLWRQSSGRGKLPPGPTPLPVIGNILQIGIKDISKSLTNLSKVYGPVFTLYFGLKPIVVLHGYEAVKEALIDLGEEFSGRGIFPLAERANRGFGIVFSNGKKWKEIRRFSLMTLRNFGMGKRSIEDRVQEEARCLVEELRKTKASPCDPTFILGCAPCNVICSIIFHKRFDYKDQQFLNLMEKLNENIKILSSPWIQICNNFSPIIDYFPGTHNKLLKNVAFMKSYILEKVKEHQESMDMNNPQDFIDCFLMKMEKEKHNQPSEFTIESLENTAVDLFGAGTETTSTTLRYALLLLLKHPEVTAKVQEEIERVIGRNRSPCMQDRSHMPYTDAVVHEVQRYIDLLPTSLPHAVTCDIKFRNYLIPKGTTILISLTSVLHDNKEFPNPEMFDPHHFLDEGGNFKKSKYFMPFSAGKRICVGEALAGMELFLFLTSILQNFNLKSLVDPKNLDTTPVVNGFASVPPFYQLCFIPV

| Compound | activity, negative = inhibition | AC50 |
| --- | --- | --- |
| CC#C[C@]1(O)CC[C@H]2[C@@H]3CCC4=CC(=O)CCC4=C3[C@H](c3ccc(N(C)C)cc3)C[C@@]21C |  | inactive |
| CN(C1CCCCC1)S(=O)(=O)c1ccc(NC(=S)NC(=O)c2cccs2)cc1 |  | 0.891 µM (active) |
| c1ccc(-c2c3ccccc3nc3[nH]c4ccccc4c23)cc1 |  | 10 µM (active) |
| CCN1CCC[C@@H](OC(=O)C(c2ccccc2)c2ccccc2)C1 | -2.59% [at 25.6 µM] |  |
| O=C(Nc1cccc(C(F)(F)F)c1)c1n[nH]c(Cn2cncn2)n1 |  | 4.47 µM (active) |
| O=C1NCC2(CCN(CCc3ccccc3)CC2)O1 |  | inactive |
| CC(C)CN1CC2(CCN(C(=O)c3cccc(F)c3)CC2)C1 |  | inactive |
| O=C(CN(Cc1ccccc1)S(=O)(=O)c1ccc2c(c1)OCCO2)N/N=C/c1ccc(F)cc1 |  | 14.1 µM (active) |
| CCN(C(=O)CSc1nc2cc(C(=O)OC)ccc2c(=O)n1Cc1ccco1)c1cccc(C)c1 |  | 0.2 µM (active) |
| COc1ccccc1N1CCN(C(=O)C(NS(=O)(=O)c2cccs2)c2ccccc2)CC1 (stereo unspecified) |  | 11.2 µM (active) |
| O=C(NCc1ccccc1)C(c1cccs1)N(Cc1cccs1)C(=O)c1cnccn1 (stereo unspecified) |  | 15.8 µM (active) |
| COc1ccccc1-c1ccc2ncnc(NCCN3CCOCC3)c2c1 | -10.8% [at 2.29 µM] |  |
| O=C1CC(NCCC2=CCCCC2)C(=O)N1c1cccc(Cl)c1Cl (stereo unspecified) |  | 14.1 µM (active) |
| CC(=O)N(/N=C1\Sc2ccccc2C1=O)c1ccccc1 |  | inactive |
| O=C(O)[C@@H]1CCCNC1 |  | inactive |
| CC(=O)N1CCC2(CCCN(Cc3nccs3)C2)CC1 |  | inactive |
| O=[n+]1c2c(n([O-])c3cc(F)c(F)cc31)CCCC2 |  | inactive |
| CN1CCN(c2ncnc3ccc(-c4ccc(C(=O)N(C)C)cc4)cc23)CC1 | 17.4% [at 2.29 µM] |  |
| Nc1ccc(CCNc2ncnc3c2ncn3[C@@H]2O[C@@H](CO)[C@H](O)[C@@H]2O)cc1 |  | inactive |
| CN(C)/C(CN1CCOCC1)=C1\N=C(c2ccccc2)OC1=O |  | 17.8 µM (active) |
| NC(=O)C(=O)O |  | inactive |
| CO[C@@H]1/C=C\CC(=O)N[C@@H](C)C(=O)OC[C@@H](OC)[C@H](C)/C=C\CC(=O)OC[C@H]1C | 9.15% [at 11.4 µM] |  |
| Cc1cc(C(=O)Nc2c(C)n(C)n(-c3ccccc3)c2=O)c2ccccc2n1 |  | inactive |
| O=S(=O)(NCc1cn2ccsc2n1)c1ccc(Oc2ccccc2)cc1 |  | 7.08 µM (active) |
| O=S(=O)(c1ccc(F)cc1)n1ccc(-c2cnc(-c3ccccc3)s2)n1 |  | 7.94 µM (active) |
| O=C(NC(N1CCCC1)C(Cl)(Cl)Cl)c1ccccc1 (stereo unspecified) |  | inactive |

| Compound | activity, negative = inhibition | AC50 |
| --- | --- | --- |
| Cc1ccc(CNC(=O)Cn2cncn2)cc1 |  | inactive |
| CC(=O)c1cnc2cc(C)nn2c1C |  | inactive |
| O=C(c1ccco1)N1CCC2(CC1)CCN(c1ccccc1)CC2 |  | inactive |
| CCOC(=O)C1=C(c2ccccc2)N=c2s/c(=C\c3cccc(O)c3)c(=O)n2C1c1cccs1 (stereo unspecified) |  | inactive |
| CCNS(=O)(=O)c1ccc(NC(=O)c2cc(C(F)(F)F)nn2C)cc1 |  | inactive |
| COc1ccc(NC(=O)N2CCCC3(CCN(C(=O)c4ccco4)CC3)C2)cc1 |  | inactive |
| CO/N=C1/c2cc(OC)ccc2O[C@@H](c2cccc(OC)c2)[C@H]1O | -0.557% [at 11.4 µM] |  |
| COc1cccc(Cn2c(=O)c(CCc3ccccc3)nc3cnc(OC)nc32)c1 |  | 6.31 µM (active) |
| COCC(=O)N1CCC2(CCCN(c3ncccn3)C2)CC1 |  | inactive |
| CCOC(=O)CNc1c(-c2ccccc2)nc2ccc(Cl)cn12 |  | 2.82 µM (active) |
| O=C(Nc1cccc(F)c1)N1CCC2(CCNCC2)CC1 |  | inactive |
| C[C@H]1CN(S(=O)(=O)c2cccc3cnccc23)CCN1 |  | inactive |
| CC1CCN(CC[C@@H]2CCCN2S(=O)(=O)c2cccc(O)c2)CC1 |  | inactive |
| COc1ccc(CNc2ncncc2-c2ccc(C(=O)N(C)C)cc2)c(OC)c1 | -28.8% [at 2.29 µM] |  |
| O=C(Nc1ccccc1)N1CCC2(CC1)CCN(C(=O)c1cnccn1)CC2 |  | inactive |
| COc1ncc2nc(-c3cn(C)c4ccccc34)c(=O)n(CCC#N)c2n1 |  | inactive |
| Cc1cccc(OC2(c3ccccc3)OC(=O)c3ccccc32)c1C (stereo unspecified) |  | 3.16 µM (active) |
| O=C(N/N=C/c1ccc2cccc(OCc3ccccc3)c2n1)c1ccc(Br)cc1 |  | 3.55 µM (active) |
| NC(=O)N/N=C\c1ccc([N+](=O)[O-])o1 |  | inactive |
| CC1(C)S[C@@H]2[C@H](NC(=O)[C@@H](NC(=O)N3CCNC3=O)c3ccccc3)C(=O)N2[C@H]1C(=O)O |  | inactive |
| CCC(C)Nc1nc(OCC(F)(F)F)nc(OCC(F)(F)F)n1 (stereo unspecified) |  | inactive |
| CCOC(=O)CCc1c(C)nc2ncnn2c1C |  | inactive |
| Cc1ccc(C)c(NC(=O)c2ncn[nH]2)c1 |  | inactive |
| COc1ccc(-c2cc(C(F)(F)F)nc(N3CCCCC3)n2)cc1OC |  | 10 µM (active) |
| N#Cc1c(-c2cccs2)nc(SCC(=O)c2cccs2)[nH]c1=O |  | 0.708 µM (active) |
| CC(C)CO/N=C1/C[C@@H](O)[C@@H](O)[C@@H]2[C@@H]3C(=O)N([C@@H](C)c4ccccc4)C(=O)[C@H]3CC[C@@H]12 | -15.7% [at 11.4 µM] |  |

| Compound | activity, negative = inhibition | AC50 |
| --- | --- | --- |
| Cc1ccc(C(=O)Nc2c(C#N)c(C)c(C)n2Cc2ccccc2)cc1 |  | 3.55 µM (active) |
| COc1ccc(CCN(C)CCc2ccc(OC)c(OC)c2)cc1OC |  | inactive |
| CC1(C)S[C@@H]2[C@H](NC(=O)[C@@H](N)c3ccccc3)C(=O)N2[C@H]1C(=O)O[C@H]1OC(=O)c2ccccc21 | -24.3% [at 25.6 µM] |  |
| O=C(Nc1ccc2ccccc2c1)[C@H]1C[C@@H]1[C@H](NP(=O)(c1ccccc1)c1ccccc1)c1ccccc1 |  | 3.16 µM (active) |
| O=c1n(-c2ccccc2)c(=O)n2n1CC[C@H]1/C(=N\OCc3ccccc3)[C@H]3O[C@@H]3[C@@H](O)[C@@H]12 | 25.1% [at 11.4 µM] |  |
| CCOC(=O)CC(NC(=O)c1cccs1)c1ccc(OCC)cc1 (stereo unspecified) |  | 3.55 µM (active) |
| COc1cc2c(c(O)c1OC)C(=O)C(OC)CCC2 (stereo unspecified) |  | inactive |
| O=C(NC1CCCCCC1)c1cccs1 |  | inactive |
| COc1ccc(C/C(N)=N/OC(=O)Cc2ccccc2)cc1OC |  | inactive |
| O=C(NCCCN1CCCC1=O)c1ccc(CNS(=O)(=O)c2ccc(F)cc2)cc1 |  | inactive |
| Clc1ccc(COC(Cn2ccnc2)c2ccc(Cl)cc2Cl)c(Cl)c1 (stereo unspecified) |  | 0.316 µM (active) |
| Fc1ccc(Cn2c(SCc3ccc(F)c(F)c3)nnc2C(F)(F)F)cc1 |  | 15.8 µM (active) |
| Cn1ncc2c(Cl)ncnc21 | 0.147% [at 11.4 µM] |  |
| CSc1ncnc2c1ncn2[C@@H]1O[C@@H](CO)[C@H](O)O[C@@H]1O | 1.22% [at 11.4 µM] |  |
| CCOc1ccc(-n2ccnc2SCC(=O)Nc2nnc(CC)s2)cc1 |  | 12.6 µM (active) |
| COc1ccc(NC(=O)COc2ccc(CNCCCN3CCOCC3)cc2OC)cc1 |  | inactive |
| COc1ccc(CNc2ccnc(-c3ccccc3OC)n2)c(OC)c1 | 14.7% [at 2.29 µM] |  |
| CCn1c(SCc2cccc(C)c2)nnc1-c1ccc(C)cc1 |  | inactive |
| COCCn1c(=O)c(-c2cccs2)nc2cnc(N3CCN(C)CC3)nc21 |  | inactive |
| Cc1ccc(Cc2cnc(NC(=O)c3cccs3)s2)cc1 |  | 8.91 µM (active) |
| O=C(O)c1cccnc1C(=O)O |  | inactive |
| O=C(Nc1ccc(-c2csc(-c3ccccc3)n2)cc1)c1ccccc1Cl |  | inactive |
| Cc1ccc(S(=O)(=O)/C(C#N)=C/c2c(N3CC(C)OC(C)C3)nc3ccccn3c2=O)cc1 (stereo unspecified) |  | 11.2 µM (active) |
| Cc1noc(C)c1-c1nccc(NCc2cccnc2)n1 | 3.9% [at 2.29 µM] |  |
| CNC(=S)NNC(=O)c1sccc1OCc1ccc(C)cc1 |  | inactive |
| O=C1c2ccccc2C(=O)N1CCSC(=S)N1CCOCC1 |  | inactive |

| Compound | activity, negative = inhibition | AC50 |
| --- | --- | --- |
| N#CC1(Nc2ccc(-c3ccc(NC4(C#N)CCCC4)cc3)cc2)CCCC1 | -5.08% [at 11.4 µM] |  |
| CC1CCCN(C(=O)c2sc3cc([N+](=O)[O-])ccc3c2Cl)C1 (stereo unspecified) |  | inactive |
| O=C(C(NS(=O)(=O)c1cccs1)c1ccccc1)N1CCN(c2ccccc2)CC1 (stereo unspecified) |  | 8.91 µM (active) |
| Cc1cccc(CNc2cc(-c3ccc(C(=O)N(C)C)cc3)ncn2)c1 | 5.16% [at 2.29 µM] |  |
| Cc1ccc(S(=O)(=O)N(CC(=O)N2CCN(c3ccc(F)cc3)CC2)C2CCCCC2)cc1 |  | 3.55 µM (active) |
| CN1CCC2(CC1)CCN(C(=O)c1cc(C(F)(F)F)cc(C(F)(F)F)c1)CC2 |  | inactive |
| O=S1(=O)N[C@H]2CC[C@@H]3NS(=O)(=O)N[C@H]4CC[C@H](N1)N4S(=O)(=O)N23 | -6.3% [at 11.4 µM] |  |
| NC(=NCCC[C@H](N)C(=O)O)NO |  | inactive |
| CCC/C=C(\CCC)C(NS(=O)(=O)c1ccc(Cl)cc1)c1ccc(C(=O)OC)cc1 (stereo unspecified) |  | 3.16 µM (active) |
| COc1ccccc1C(=O)O/N=C1/CCCc2c1ccc(OC)c2[N+](=O)[O-] |  | 12.6 µM (active) |
| Cc1cccc(C(=O)NC2CCN(C(=O)N3CCOCC3)CC2)c1 |  | inactive |
| O=c1c(-c2ccc(Cl)cc2)nc2cnc(N3CCOCC3)nc2n1C1CC1 |  | inactive |
| COc1ccc(-n2c(=O)cnc3cnc(OC)nc32)cc1 |  | inactive |
| c1ccc2c(c1)ncn2Cc1nnc2sc(-c3ccc4c(c3)OCO4)nn12 |  | 3.16 µM (active) |
| COc1ccccc1CN1CCC2(CC1)CCN(S(C)(=O)=O)CC2 |  | inactive |
| Oc1ccc(Cl)cc1C=Nc1cnc2ccccc2c1 | 1.22% [at 11.4 µM] |  |
| CCCCn1c(NCc2ccccc2NS(=O)(=O)c2ccc(C)cc2)nc2ccccc21 |  | 1.58 µM (active) |
| O=C(CN1CCN(S(=O)(=O)c2ccc(F)cc2)CC1)Nc1ccc(Cl)c(C(F)(F)F)c1 |  | inactive |
| Cn1cccc1C(=O)N1CCC2(CCN(Cc3ccncc3)CC2)CC1 |  | 10 µM (active) |
| COc1ccc(-c2nc3cnc(N4CCNCC4)nc3n(CCc3ccccc3)c2=O)cc1 |  | 3.98 µM (active) |
| Cc1ccc(C)c(NC(=S)N(CCc2nc3cc(C)c(C)cc3[nH]2)Cc2cccnc2)c1 |  | 3.98 µM (active) |
| COC(=O)CSc1nnc(-c2ccccc2OC)n1-c1ccc(C)cc1 |  | inactive |
| COc1ccc(-c2nc3cnc(N(C)C)nc3n(C[C@H]3CCCO3)c2=O)cc1 |  | inactive |
